Screening results as filed in PubChem.
EWS-Fli block: inhibitors of EWS/Fli oncoprotein transcriptional activity; inhibition, % at 12.6 µM; actives 0.67% (n = 350,000); A673 NR0B1-luciferase reporter, viability-normalised;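 active = mean inhibition of at least 50% after viability correction, with every replicate also passing that limit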;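 note: firefly luciferase signal divided by Alamar Blue viability fluorescence both relative to DMSO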
F508del corr: correctors of CFTR F508del function in bronchial epithelial cells; CFBE cells, YFP halide quenching; stimulated with forskolin plus potentiator P3; % fluorescence drop versus neutral controls; activity (quench increase), % at 7.58 µM; actives 0.36% (n = 350,000); AID 720511;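 active = mean added fluorescence quench of at least 8% versus neutral control, with both replicates also reaching 8%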;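 note: cells transiently co-express mutant CFTR-F508del with the halide-sensitive YFP; corrector assay measuring rescue of mutant channel to the surface after 24 h compound exposure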
PAX8 reporter: PAX8 transcriptional activity inhibition. RMG-I TPO-luciferase reporter, SteadyGlo, 24 h. inhibition, % at 12.6 µM. actives 1.2% (n = 360,000);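 active = mean replicate inhibition at least 60% with every replicate also reaching 60%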;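 note: luciferase light reporting Pax8 driven TPO promoter activity; plate controls were median of neutral control wells for no effect and mitoxantrone controls for full effect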
LGR2 antag: blocks bursicon-induced cAMP signaling via Drosophila LGR2. HEK293 LGR2, CRE-luciferase, bursicon-stimulated, 4 h. actives 0.35% (n = 380,000). inhibition, % at 9.99 µM;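 active = drop in luminescence signal, shown as inhibition above about 50% in the replicate tests, limit read from the data, passing the limit was not always enough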;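 note: agonist challenge used bursicon conditioned medium at about half maximal strength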
Starred values were filed as active, the others as inactive; ? = inconclusive; nt = no result given. An excerpt weighted towards active compounds, which were near 1.8% of everything screened.

SMILES	EWS-Fli block	F508del corr	PAX8 reporter	LGR2 antag
O=C(N/N=C/c1ccc2c(c1)OCO2)c1cc(-c2ccncc2)nc2ccccc12	nt	nt	15.9	-3.6
CC1CN(S(=O)(=O)c2ccc(C(=O)N3CCc4ccccc43)cc2)CC(C)O1 (configuration not stated)	8.3	15.6*	-10.8	14.4
O=C(C[C@@H]1C[C@H]2c3cc(NC(=O)Nc4ccc(C(F)(F)F)cc4)ccc3O[C@H]2[C@H](CO)O1)NC1CCCCC1	19.4	-3.1	66.9*	12.9
CCCCC(=O)NC(c1ccccc1Cl)c1c(O)ccc2ccccc12 (configuration not stated)	nt	nt	12.8	-0.8
O=C(NC(=S)N1CCN(Cc2ccc3c(c2)OCO3)CC1)c1cccc(Br)c1	16.7	-1.7	75.7*	-10.3
O=C(NC1CCN(Cc2ccccc2)C1)c1cccc(S(=O)(=O)N2CCOCC2)c1 (configuration not stated)	-3.2	0.9	nt	-2.9
CC(=O)Nc1ccc(-c2ccnc3c2CC(C(=O)NCc2ccccc2)O3)cc1 (configuration not stated)	50.5*	5.0	91.7*	-28.3
O=C(N/N=C\c1cc(Br)cs1)c1ccncc1	-3.5	-0.8	-0.2	-4.0
O=C(Nc1ccc([N+](=O)[O-])cc1)Nc1nc(-c2ccc(Cl)s2)cs1	40.6	2.9	105.8*	49.4
COC(=O)CSC1=C(C#N)C(c2ccc(C)o2)CC(=O)N1 (configuration not stated)	27.0	9.7*	32.8	0.2
COc1ccc(N(CC(=O)N2CCCC2)S(C)(=O)=O)cc1	-2.1	-4.7	9.2	-10.0
CCOC(=O)Cn1c(CN2CCN(c3cccc(Cl)c3)CC2)nc2c1c(=O)[nH]c(=O)n2C	-1.3	1.5	9.8	-3.9
CCc1ccc(NC(=O)CN(N=Nc2nonc2C)c2nonc2C)cc1	11.3	1.2	8.8	24.9
O=C(O)c1ccc(N/N=C/c2ccc(OC(=O)c3ccccc3Cl)cc2)cc1	-53.9	-1.4	27.7	57.6*
C[C@@H]1CN([C@@H](C)CO)C(=O)c2cc(C3=CCCC3)cnc2O[C@H]1CN(C)C(=O)CN1CCOCC1	-19.2	0.3	-7.5	-6.9
COc1ccc(Nc2nc3[nH]c(=O)cc(O)c3s2)cc1	-3.2	-2.2	26.8	17.0
Cc1ccnc(NC(=O)c2sc3ccccc3c2Cl)c1	nt	nt	-158.6	86.7*
CCOCCCNC(=O)c1[nH]c(C)c(C(C)=O)c1C	nt	nt	-2.1	nt
C[C@@H]1CN([C@H](C)CO)C(=O)c2cc(C#CC3(O)CCCC3)cnc2O[C@H]1CN(C)C(=O)Nc1ccc2c(c1)OCO2	-13.3	-1.9	nt	-5.2
COc1ccc(-n2nc3c(N4CCC(C(=O)NCC(C)c5ccccc5)CC4)nnc(C)c3c2C)cc1 (configuration not stated)	nt	5.3	57.3	2.7
O=c1[nH]c(CN2CCN(c3ccc(O)cc3)CC2)nc2scc(-c3ccc(Cl)cc3)c12	59.8*	13.1*	?	-15.3
CC(C)NC(=O)Nc1ccc2c(c1)C(=O)N([C@@H](C)CO)C[C@@H](C)[C@@H](CN(C)Cc1ccc(C(F)(F)F)cc1)OCCCC[C@H](C)O2	14.5	1.3	-3.1	15.9
Cc1ccc2nc(-c3ccc(NC(=S)NC4CC(C)(C)NC(C)(C)C4)cc3)sc2c1	14.9	-14.6	91.1*	62.1*
O=C(N/N=C/c1cccs1)c1cccc(NC(=O)c2ccccc2Cl)c1	-23.4	9.5*	-13.1	-33.2
O=C1c2cccc3c(N4CCCCC4)ccc(c23)C(=O)N1c1cccc(O)c1	-70.9	13.8*	-82.2	-23.3
SMILES	EWS-Fli block	F508del corr	PAX8 reporter	LGR2 antag
COc1ccc(C2=Nn3c(nnc3-c3ccccc3F)SC2)cc1OC1CCCC1	-66.3	13.1*	31.7	-85.8
CC(C)NC(=O)N(C)C[C@H]1OCCCC[C@@H](C)Oc2ccc(NC(=O)Nc3ccc(C(F)(F)F)cc3)cc2C(=O)N([C@@H](C)CO)C[C@H]1C	-5.6	4.5	89.5*	15.4
COc1ccc(C2=Nn3c(nnc3-c3ccccc3F)SC2)cc1OC1CCOC1 (configuration not stated)	60.2*	11.1*	-13.4	-6.8
Cc1cccc(C)c1N=C1NN=C(c2ccccc2F)CS1	nt	nt	-13.3	-25.2
CCN(Cc1nc2cc(Cl)ccc2c(=O)[nH]1)C(=O)c1cccc(OCc2c(C)noc2C)c1	0.7	-0.6	8.1	5.6
COc1ccc(NC(=O)c2ccc(-c3csc(C)n3)cc2)cc1	-97.6	1.0	2.1	-43.3
O=C(Nc1ccc(F)cc1)N1CCCCN2[C@H](CO)[C@H](c3ccc(-c4ccccc4F)cc3)[C@H]2C1	3.2	-0.4	64.2*	nt
COc1ccc(NC(=O)Nc2ccc3c(c2)C(=O)N([C@@H](C)CO)C[C@@H](C)[C@H](CN(C)Cc2ccc(C(F)(F)F)cc2)OCCCC[C@H](C)O3)cc1	8.4	-0.2	48.8	nt
Cc1c(Cl)cccc1NC(=O)COC(=O)CN1C(=O)NC(C)(C)C1=O	3.5	-0.3	8.6	7.8
COc1ccc2c3c([nH]c2c1)[C@@H](CO)N(C(=O)c1ccc(F)cc1)CC31CCN(C(=O)NC(C)C)CC1	0.8	-2.5	10.6	-23.8
O=C(C[C@H]1C[C@H]2c3cc(NC(=O)Nc4ccccc4F)ccc3O[C@H]2[C@@H](CO)O1)NCC(F)(F)F	-5.9	-4.1	-8.7	-3.2
C[C@H](CO)N1C[C@H](C)[C@H](CN(C)C(=O)Nc2ccc(C(F)(F)F)cc2)OCCCC[C@H](C)Oc2ccc(NS(=O)(=O)c3cccs3)cc2C1=O	8.5	1.4	65.7*	-22.5
O=C(C[C@@H]1CC[C@H]2[C@@H](COC[C@H](O)CN2C(=O)Nc2ccc(Cl)c(Cl)c2)O1)NCc1ccc(Cl)cc1	-2.3	1.9	95.3*	-5.6
O=C1C=CC(O)(c2cc(=O)c3c(O)cc(O)cc3o2)C=C1	72.9*	16.6*	88.9*	89.3*
Cc1cc(C)cc(C(=O)NCC(=O)OCC(=O)c2c(N)n(C)c(=O)n(C)c2=O)c1	1.4	-3.7	10.6	-6.6
C[C@@H]1CN([C@@H](C)CO)C(=O)CCCn2cc(nn2)CO[C@H]1CN(C)C(=O)c1ccccc1	5.2	-3.8	9.1	-16.0
COc1ccc(NS(=O)(=O)c2ccc(O)c([N+](=O)[O-])c2)cc1S(=O)(=O)N1CCCCC1	-2.9	1.7	13.3	8.8
CC1C=NC(S(=O)(=O)N2CC[C@@H]3[C@H](CO)N(C)c4ccc(-c5cccc(F)c5)cc4[C@@H]32)=N1 (some centres not stated)	4.8	3.4	1.9	-4.2
O=C(NC(C(=O)N/N=C/c1cc([N+](=O)[O-])ccc1O)c1n[nH]c(=O)c2ccccc12)c1ccccc1 (configuration not stated)	-4.7	0.8	4.0	5.3
CN(CCc1cn[nH]c1)Cc1nc(C(c2ccccc2)c2ccccc2)no1	7.6	0.9	143.7*	-17.3
O=c1cc(O)c2sc(Nc3ccc(Cl)c(F)c3)nc2[nH]1	28.9	0.1	70.1*	-3.9
CC1CCN(C(=O)Cn2cc([N+](=O)[O-])ccc2=O)c2ccccc2S1 (configuration not stated)	-5.6	-0.4	0.6	-0.7
COc1cccc(/C=N/Nc2nccnc2Cl)c1O	-40.4	3.2	?	75.6*
C[C@H](NC(=O)C[C@@H]1CC[C@H](NC(=O)Nc2ccc3c(c2)OCO3)[C@H](CO)O1)c1ccccc1	9.6	0.8	13.8	2.8
